# Bioassay records deposited in PubChem by several laboratories.
# EP2 modulator – EP2 receptor modulators, cAMP readout, primary screen, cell-based, HTRF cAMP, PGE2 stimulation; 260,000 tested, 0.83% active; Prostaglandin E2 receptor EP2 subtype (Homo sapiens), P43116; EP2-expressing cells, cAMP HTRF FRET, PGE2 co-stimulation; induction, % at 25 µM;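 active = compounds whose cAMP rise, as percent of the full-agonist control response, exceeds 60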;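 note: rat C6 glioma line stably carrying human EP2 under a CMV promoter; the protocol text gives 20 µM as final concentration; 100% = response of wells given 1 µM PGE2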
# EP2 antag – human EP2 receptor antagonists, primary screen, TR-FRET cAMP, C6 glioma cells; inhibition, % at 25 µM; C6 glioma cells expressing human EP2; cells stimulated with saturating PGE2; Prostaglandin E2 receptor EP2 subtype (Homo sapiens), P43116; AID 1422, 2008; 260,000 tested, 0.52% active;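 active = percent inhibition above 40 after rounding to a whole number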;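 note: rat C6 glioma host cells with rolipram phosphodiesterase inhibitor present; the protocol text gives 20 µM as final concentration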
# S1P3 antagonist – S1P3 receptor antagonists, primary screen, cell-based. inhibition, % at 4.98 µM. 170,000 tested, 0.27% active. Sphingosine 1-phosphate receptor 3 (Homo sapiens), Q99500. CHO S1P3 NFAT-BLA reporter, FRET fluorescence, antagonist mode;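 active = inhibition above the plate cutoff, the mean inhibition of test wells on that plate plus 3 SD, cut at about 28% in these data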;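 note: cells challenged with S1P at its EC80 of 0.8 µM; blue over green emission ratio from cleaved BLA substrate after 4 h stimulation; 0% = S1P-stimulated wells and 100% = unstimulated DMSO-only wells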
# KCC2 mod – KCC2 cotransporter modulators, thallium flux, primary screen, cell-based, HEK293 KCC2, FluoZin-2 fluorescence, MLSMR; Solute carrier family 12 member 5 (Homo sapiens), Q9H2X9; KCC2 cells, thallium flux FluoZin-2 fluorescence; B-score of Tl+ flux slope (higher = more flux/activation; lower = inhibition) at 10 µM; 190,000 tested, 2.2% active; AID 1456, 2008;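 active = thallium flux slope and its plate-corrected score both differing from the plate sample mean at a set confidence after two filtering rounds, in either direction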;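 note: slope of fluorescence scaled to starting intensity during 10 to 20 s after thallium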
# Target sequence (Q9H2X9 whole entry, looked up): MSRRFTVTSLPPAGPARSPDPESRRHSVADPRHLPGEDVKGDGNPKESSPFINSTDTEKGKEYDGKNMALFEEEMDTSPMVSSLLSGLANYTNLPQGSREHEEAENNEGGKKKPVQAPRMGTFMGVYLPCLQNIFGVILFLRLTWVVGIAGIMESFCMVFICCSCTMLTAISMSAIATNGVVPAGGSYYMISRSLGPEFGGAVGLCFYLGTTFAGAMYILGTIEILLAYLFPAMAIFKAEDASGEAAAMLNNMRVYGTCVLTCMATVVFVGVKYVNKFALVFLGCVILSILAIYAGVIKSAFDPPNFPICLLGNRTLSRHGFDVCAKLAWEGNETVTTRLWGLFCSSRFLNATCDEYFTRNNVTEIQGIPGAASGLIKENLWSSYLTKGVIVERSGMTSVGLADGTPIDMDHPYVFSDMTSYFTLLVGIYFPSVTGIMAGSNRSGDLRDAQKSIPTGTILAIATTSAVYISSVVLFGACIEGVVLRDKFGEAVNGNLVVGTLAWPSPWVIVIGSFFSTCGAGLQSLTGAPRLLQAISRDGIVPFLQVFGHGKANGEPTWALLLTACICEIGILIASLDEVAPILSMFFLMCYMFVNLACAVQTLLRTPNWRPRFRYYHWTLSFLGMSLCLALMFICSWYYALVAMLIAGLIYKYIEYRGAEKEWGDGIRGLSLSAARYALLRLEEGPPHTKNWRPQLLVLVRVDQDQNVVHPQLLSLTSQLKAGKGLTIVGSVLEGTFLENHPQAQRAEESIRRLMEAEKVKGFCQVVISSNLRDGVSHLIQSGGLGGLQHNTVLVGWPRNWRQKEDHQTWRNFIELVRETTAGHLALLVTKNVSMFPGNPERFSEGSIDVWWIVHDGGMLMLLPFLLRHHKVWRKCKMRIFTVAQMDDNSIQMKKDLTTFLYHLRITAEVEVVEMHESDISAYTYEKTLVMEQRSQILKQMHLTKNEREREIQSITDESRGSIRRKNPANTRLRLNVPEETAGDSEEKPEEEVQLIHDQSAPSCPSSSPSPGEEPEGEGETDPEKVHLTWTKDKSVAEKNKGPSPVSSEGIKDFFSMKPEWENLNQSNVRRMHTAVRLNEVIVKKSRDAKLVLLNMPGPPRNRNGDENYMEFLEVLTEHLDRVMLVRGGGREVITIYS
# An asterisk follows results filed as active; . = no result given; ! = not confirmed by another sample. In the library only some 3.1% were active in any assay of this set; here they are far more common.
SMILES,EP2 modulator,EP2 antag,S1P3 antagonist,KCC2 mod
CC[C@@]1(O)C(=O)OCc2c1cc1n(c2=O)Cc2cc3c(CN(C)C)c(O)ccc3nc2-1,22,58*!,.,.
O=C(CNS(=O)(=O)c1cc(Cl)ccc1Cl)OCC(=O)c1cccs1,-5,9,.,.
CCc1nc(SCC(=O)c2ccc3c(c2)OCCO3)c2ccccc2n1,-50,14,.,.
CCc1ccc2[nH]c(=O)c(C(c3nnnn3C(C)(C)C)N3CCCCC3)cc2c1 (configuration not stated),10,5,.,.
CNc1nc(OC)nc(N2CCOCC2)n1,18,23,66*,0.38
CCOC(=O)CCSc1nc(-c2ccc3c(c2)OCO3)cc(C(F)(F)F)c1C#N,31,12,.,.
Cc1sc2ncnc(SCC(=O)Nc3ccccc3-c3ccccc3)c2c1C,84*,5,.,.
Cc1ccc2cc(CN(CC3CCCO3)C(=S)Nc3cccc(Cl)c3)c(=O)[nH]c2c1 (configuration not stated),17,8,.,.
COc1ccc(NC(=O)N(C2CCCCC2)C(C)c2cccnc2)c(OC)c1 (configuration not stated),-22,15,-43,-0.22
CC(C)(C)c1ccc(CN2CCN([C@H](c3ccccc3)c3ccc(Cl)cc3)CC2)cc1,15,45*,.,.
C/C(=N\NC(=O)c1ccco1)c1ccc(NC(=O)c2ccccc2)cc1,-25,5,8,-1.3
O=C(Nc1ccccc1F)N1CCCC1c1nc(-c2cccnc2)n[nH]1 (configuration not stated),-17,.,.,.
COc1cnc(-c2ccccc2)nc1Sc1ccccc1,41,3,11,-0.12
O=C(NC(=S)Nc1ccc(N2CCOCC2)cc1)c1ccco1,-8,2,-9,11*
CS(=O)(=O)Nc1ccc(Nc2c3ccccc3nc3ccccc23)cc1,-18,64*,.,.
CC(=O)c1cccc(NC(=S)NC(=O)c2cccc(Cl)c2)c1,-57,10,10,16*
CCCCC(=O)NC(=O)NC(c1ccccc1)c1ccccc1,4,10,-17,.
O=C(NC(=S)Nc1ccc(N2CCOCC2)cc1)c1cccc(Cl)c1,-82,21,-18,6.9*
N#Cc1c2c(c(-c3ccccc3Cl)[nH]c1=S)CCCC2,13,16,2,40*
CCN(CC)CCCOC(=O)C(c1ccccc1)c1ccccc1,-30,12,-5,-0.0071
O=C(c1cnn2cccnc12)N1CCC(c2ncncc2-c2ccncc2)CC1,0,.,.,.
c1ccc(-c2nnc(CN3CCN(c4ccccc4)CC3)o2)cc1,-47,11,-8,0.25
O=[N+]([O-])c1ccc(C2=Nn3c(nnc3-c3ccc(Cl)cc3)SC2)o1,-31,73*,.,.
COc1ccccc1S(=O)(=O)Cc1ccc(C(=O)N2CCN(c3ccccn3)CC2)o1,-17,15,-16,-0.43
CCCCNc1nc(N)nc(-c2cc(Cl)ccc2O)n1,64*,9,-5,-0.1
SMILES,EP2 modulator,EP2 antag,S1P3 antagonist,KCC2 mod
O=C1c2ccccc2-c2ccc(N=[N+]([O-])c3ccc4c(c3)C(=O)c3ccccc3-4)cc21,0,51*,.,.
CCOc1cc(NC(=S)NCc2ccco2)c(OCC)cc1NC(=O)c1ccccc1,54,6,.,.
O=C(Nc1ccc(CN2CCOCC2)cc1)c1ccc(-c2cc(Cl)ccc2Cl)o1,-39,59*,.,-1.4
O=c1oc2ccccc2c(O)c1/C=N/c1nc(-c2ccc(O)c(O)c2)cs1,36,41*,.,.
CCn1c(CCCc2nc3c([nH]2)c(=O)n(C)c(=O)n3C)nc2c1c(=O)n(C)c(=O)n2C,-4,45*,.,.
CN1C(=O)/C(=C/c2ccccc2OCc2ccc(C(=O)O)cc2)NC1=S,26,4,-6,-0.77
Cc1cc(C)c2nc(SC(C)C(=O)NCC(=O)Nc3ccc(F)c(F)c3F)cc(C)c2c1 (configuration not stated),44,4,-3,12*
COCCOc1nc2c(c(=O)n(C)c(=O)n2C)n1Cc1cccc2ccccc12,-58,9,.,.
Cc1nc2cc(Cl)c(Cl)cc2n1C,-70,13,.,.
S=C(Nc1cccc(Cl)c1)Nc1ccccc1Oc1ccccc1,19,16,.,5.4*
CCCCNc1nc(NC)nc(Cl)c1SC,63*,5,-1,-0.00083
CCNC(=O)C1CCN(S(=O)(=O)c2ccccc2)CC1,-37,9,.,.
Cc1ccc(NC(=S)NNc2ncc(C(F)(F)F)cc2Cl)c(C)c1,-16,14,.,4.3*
CON/C=N/C(=S)Nc1ncc(C(F)(F)F)cc1Cl,29,10,-2,75*
CC1(C)OC(c2ccccc2)=C/C(=C\C=N\NC(=O)c2ccncc2)O1,-5,10,10,-0.065
